# From PubChem BioAssay (NCI)
# The panel holds about 79,000 compounds, 15% with a hit somewhere; the sample as a whole holds those more often. Unmarked numbers belong to inactive results. The source made the active and inactive calls. Rule as the data show it: active = growth inhibition above about 70%; inactive = the rest.
# Legend:
# [1] = NCI Yeast Anticancer Drug Screen. Data for the rad52 strain (AID 147);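 also: 0% = growth of vehicle-treated control cultures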; details: S. cerevisiae rad52 mutant growth inhibition, stronger effect = higher value
# How it was run: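 Measured: yeast growth inhibition. System: strain with a defined DNA damage repair alteration. Reference: vehicle-treated control cultures.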
# [2] = NCI Yeast Anticancer Drug Screen. Data for the wt1 strain (AID 149);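 also: 0% = growth of vehicle-treated wt1 cultures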; details: S. cerevisiae wt1 strain (SPY 50644) growth inhibition, stronger effect = higher value
# How it was run: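 Each compound is tested on wt1 yeast and the loss of growth versus vehicle gives the inhibition value.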
# [3] = NCI Yeast Anticancer Drug Screen. Data for the rad50EPP+ strain (AID 151);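 also: 0% = growth of vehicle-treated control cultures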; details: S. cerevisiae rad50 mutant strain, stronger effect = higher value
# How it was run: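 One strain with a rad50 alteration (rad50EPP+) was compound-treated, its growth then compared to that of vehicle controls.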
# [4] = NCI Yeast Anticancer Drug Screen. Data for the mgt1 strain (AID 153); details: S. cerevisiae mgt1 mutant growth inhibition, stronger effect = higher value
# How it was run: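 After exposure of the mgt1 yeast mutant to compound, growth was measured and reported as inhibition compared with vehicle controls.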
# [5] = NCI Yeast Anticancer Drug Screen. Data for the rad50 strain (AID 155);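 also: 0% = growth of vehicle-only cultures of the same strain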; details: S. cerevisiae rad50 strain growth inhibition, stronger effect = higher value
# How it was run: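 Vehicle-treated cultures provide the reference for the growth inhibition reported for compound-exposed, repair-deficient yeast.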
# [6] = NCI Yeast Anticancer Drug Screen. Data for the mec2-1 strain (AID 157); details: S. cerevisiae mec2-1 strain, stronger effect = higher value
# How it was run: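 Test agents were screened against the mec2-1 yeast strain, with defined DNA repair or cell cycle alteration. Growth was scored as inhibition against vehicle-only controls.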
# [7] = NCI Yeast Anticancer Drug Screen. Data for the rad14 strain (AID 159);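 also: 0% = growth of vehicle-treated control cultures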; details: S. cerevisiae rad14 strain growth inhibition, stronger effect = higher value
# How it was run: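 Inhibition of growth is reported for a repair-deficient yeast mutant following compound treatment, calculated relative to cultures that received vehicle.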
# [8] = NCI Yeast Anticancer Drug Screen. Data for the sgs1 mgt1 strain (AID 161);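 also: 0% = growth of cultures given vehicle only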; details: S. cerevisiae sgs1 mgt1 strain, stronger effect = higher value
# How it was run: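 Read-out: growth inhibition vs vehicle controls. Cells: mutant yeast strain deficient in DNA damage repair.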
# [9] = NCI Yeast Anticancer Drug Screen. Data for the cln2 rad14 strain (AID 165);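 also: 0% = growth equal to vehicle treated cultures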; details: S. cerevisiae cln2 rad14 strain, stronger effect = higher value
# How it was run: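 Growth of compound-exposed yeast (cln2 rad14 genotype) measured and expressed as inhibition relative to vehicle.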
# [10] = NCI Yeast Anticancer Drug Screen. Data for the wt2 strain (AID 169); details: S. cerevisiae wt2 strain growth inhibition, stronger effect = higher value
# How it was run: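 Genetically defined yeast strains from a DNA-repair/cell-cycle panel were used. Compound-exposed yeast growth was measured, and the inhibition was calculated relative to vehicle treatment.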
# [11] = NCI Yeast Anticancer Drug Screen. Data for the mlh1 strain (AID 171);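 also: 0% = growth of vehicle-treated control cultures of the same strain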; details: S. cerevisiae mlh1 strain growth inhibition, stronger effect = higher value
# How it was run: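 Here the genetically defined yeast mutant is grown with each compound, and the extent to which its growth falls below that of vehicle-exposed cells is reported.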
# [12] = NCI Yeast Anticancer Drug Screen. Data for the sgs1 strain (AID 173);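 also: 0% = growth of vehicle-only control cultures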; details: S. cerevisiae sgs1 mutant, stronger effect = higher value
# How it was run: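 Relative growth inhibition, referenced to vehicle, was determined in a yeast strain with a defined alteration affecting DNA damage repair or cell cycle control after compound exposure.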
# [13] = NCI Yeast Anticancer Drug Screen. Data for the mlh1 rad18 strain (AID 175); details: S. cerevisiae mlh1 rad18 strain growth inhibition, stronger effect = higher value
# How it was run: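 In this whole-cell yeast screen, a strain with altered DNA damage repair is challenged with compound, and its growth is measured against matched vehicle-treated controls.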
# [14] = NCI Yeast Anticancer Drug Screen. Data for the rad18 strain (AID 177); details: S. cerevisiae rad18 mutant growth inhibition, stronger effect = higher value
# How it was run: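 Screen uses a yeast strain with a defined lesion in DNA damage repair; compound effect is read as loss of growth compared to untreated vehicle cultures.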
# [15] = NCI Yeast Anticancer Drug Screen. Data for the CLN2oe strain (AID 163);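 also: 0% = growth of vehicle-only control cultures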; details: S. cerevisiae CLN2oe strain, stronger effect = higher value
# How it was run: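 Here, growth inhibition in a cell-cycle-altered yeast strain after compound exposure was quantified against vehicle control growth.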
# [16] = NCI Yeast Anticancer Drug Screen. Data for the bub3 strain (AID 167); details: S. cerevisiae bub3 mutant strain, stronger effect = higher value
# How it was run: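 Mutant yeast screening strain plus compound; vehicle-treated cultures serve as the 0% inhibition reference.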
# [17] = at 5.0 µM (retest, dose inferred, filed as 0.5)
# [18] = at 50.0 µM (retest, dose inferred, filed as 5.0)
smiles,measurement,setting,value
O=C1C=CC(=O)N1c1ccc(N2C(=O)C=CC2=O)cc1,growth inhibition,[1]; at 1.2 µM,43%
same,growth inhibition,[1]; at 3.7 µM,93% (active)
same,growth inhibition,[1]; at 11.0 µM,100% (active)
same,growth inhibition,[1]; at 33.0 µM,100% (active)
same,growth inhibition,[1]; at 100.0 µM,99% (active)
same,growth inhibition,[2]; at 1.2 µM,33%
same,growth inhibition,[2]; at 3.7 µM,95% (active)
same,growth inhibition,[2]; at 11.0 µM,100% (active)
same,growth inhibition,[2]; at 33.0 µM,100% (active)
same,growth inhibition,[2]; at 100.0 µM,98% (active)
same,growth inhibition,[3]; at 1.2 µM,3%
same,growth inhibition,[3]; at 3.7 µM,49%
same,growth inhibition,[3]; at 11.0 µM,85% (active)
same,growth inhibition,[3]; at 33.0 µM,99% (active)
same,growth inhibition,[3]; at 100.0 µM,99% (active)
same,growth inhibition,[4]; at 1.2 µM,60%
same,growth inhibition,[4]; at 3.7 µM,102% (active)
same,growth inhibition,[4]; at 11.0 µM,100% (active)
same,growth inhibition,[4]; at 33.0 µM,100% (active)
same,growth inhibition,[4]; at 100.0 µM,98% (active)
same,growth inhibition,[5]; at 1.2 µM,32%
same,growth inhibition,[5]; at 3.7 µM,97% (active)
same,growth inhibition,[5]; [17],44%
same,growth inhibition,[5]; at 11.0 µM,100% (active)
same,growth inhibition,[5]; at 33.0 µM,100% (active)
same,growth inhibition,[5]; [18],73% (active)
same,growth inhibition,[5]; at 50.0 µM,92.2% (active)
same,growth inhibition,[5]; at 100.0 µM,99% (active)
same,growth inhibition,[6]; at 1.2 µM,46%
same,growth inhibition,[6]; at 3.7 µM,101% (active)
same,growth inhibition,[6]; [17],39%
same,growth inhibition,[6]; at 11.0 µM,100% (active)
same,growth inhibition,[6]; at 33.0 µM,100% (active)
same,growth inhibition,[6]; [18],82% (active)
same,growth inhibition,[6]; at 50.0 µM,94.4% (active)
same,growth inhibition,[6]; at 100.0 µM,99% (active)
same,growth inhibition,[7]; at 1.2 µM,17%
same,growth inhibition,[7]; at 3.7 µM,101% (active)
same,growth inhibition,[7]; at 11.0 µM,100% (active)
same,growth inhibition,[7]; at 33.0 µM,100% (active)
same,growth inhibition,[7]; at 100.0 µM,99% (active)
same,growth inhibition,[8]; [17],-16%
same,growth inhibition,[8]; [18],100% (active)
same,growth inhibition,[8]; at 50.0 µM,93.5% (active)
same,growth inhibition,[9]; [17],47%
same,growth inhibition,[9]; [18],100% (active)
same,growth inhibition,[9]; at 50.0 µM,92.3% (active)
same,growth inhibition,[10]; at 1.2 µM,9%
same,growth inhibition,[10]; at 3.7 µM,91% (active)
same,growth inhibition,[10]; at 11.0 µM,99% (active)
same,growth inhibition,[10]; at 33.0 µM,100% (active)
same,growth inhibition,[10]; at 100.0 µM,98% (active)
same,growth inhibition,[11]; at 1.2 µM,49%
same,growth inhibition,[11]; at 3.7 µM,99% (active)
same,growth inhibition,[11]; at 11.0 µM,100% (active)
same,growth inhibition,[11]; at 33.0 µM,100% (active)
same,growth inhibition,[11]; at 100.0 µM,99% (active)
same,growth inhibition,[12]; at 1.2 µM,41%
same,growth inhibition,[12]; at 3.7 µM,99% (active)
same,growth inhibition,[12]; at 11.0 µM,99% (active)
same,growth inhibition,[12]; at 33.0 µM,100% (active)
same,growth inhibition,[12]; at 100.0 µM,99% (active)
same,growth inhibition,[13]; [17],37%
same,growth inhibition,[13]; [18],75% (active)
same,growth inhibition,[13]; at 50.0 µM,92.5% (active)
same,growth inhibition,[14]; at 1.2 µM,46%
same,growth inhibition,[14]; at 3.7 µM,90% (active)
same,growth inhibition,[14]; at 11.0 µM,100% (active)
same,growth inhibition,[14]; at 33.0 µM,100% (active)
same,growth inhibition,[14]; at 100.0 µM,99% (active)
c1ccc2c(c1)Cn1c-2nc2ccccc21,growth inhibition,[1]; at 1.2 µM,1%
same,growth inhibition,[1]; at 3.7 µM,1%
same,growth inhibition,[1]; at 11.0 µM,8%
same,growth inhibition,[1]; at 33.0 µM,78% (active)
same,growth inhibition,[1]; at 100.0 µM,97% (active)
same,growth inhibition,[2]; at 1.2 µM,-27%
same,growth inhibition,[2]; at 3.7 µM,-21%
same,growth inhibition,[2]; at 11.0 µM,-28%
same,growth inhibition,[2]; at 33.0 µM,5%
same,growth inhibition,[2]; at 100.0 µM,94% (active)
same,growth inhibition,[3]; at 1.2 µM,2%
same,growth inhibition,[3]; at 3.7 µM,-4%
same,growth inhibition,[3]; at 11.0 µM,8%
same,growth inhibition,[3]; at 33.0 µM,62%
same,growth inhibition,[3]; at 100.0 µM,95% (active)
same,growth inhibition,[4]; at 1.2 µM,15%
same,growth inhibition,[4]; at 3.7 µM,3%
same,growth inhibition,[4]; at 11.0 µM,30%
same,growth inhibition,[4]; at 33.0 µM,74% (active)
same,growth inhibition,[4]; at 100.0 µM,98% (active)
same,growth inhibition,[5]; at 1.2 µM,-9%
same,growth inhibition,[5]; at 3.7 µM,1%
same,growth inhibition,[5]; [17],49%
same,growth inhibition,[5]; at 11.0 µM,24%
same,growth inhibition,[5]; at 33.0 µM,75% (active)
same,growth inhibition,[5]; [18],74% (active)
same,growth inhibition,[5]; at 50.0 µM,84.3% (active)
same,growth inhibition,[5]; at 100.0 µM,96% (active)
same,growth inhibition,[6]; at 1.2 µM,9%
same,growth inhibition,[6]; at 3.7 µM,7%
same,growth inhibition,[6]; [17],73% (active)
same,growth inhibition,[6]; at 11.0 µM,13%
same,growth inhibition,[6]; at 33.0 µM,53%
same,growth inhibition,[6]; [18],85% (active)
same,growth inhibition,[6]; at 50.0 µM,69.5%
same,growth inhibition,[6]; at 100.0 µM,98% (active)
same,growth inhibition,[7]; at 1.2 µM,-19%
same,growth inhibition,[7]; at 3.7 µM,-17%
same,growth inhibition,[7]; at 11.0 µM,-12%
same,growth inhibition,[7]; at 33.0 µM,33%
same,growth inhibition,[7]; at 100.0 µM,97% (active)
same,growth inhibition,[8]; [17],-27%
same,growth inhibition,[8]; [18],84% (active)
same,growth inhibition,[15]; at 1.2 µM,-18%
same,growth inhibition,[15]; at 3.7 µM,0%
same,growth inhibition,[15]; at 11.0 µM,-23%
same,growth inhibition,[15]; at 33.0 µM,18%
same,growth inhibition,[15]; at 100.0 µM,96% (active)
same,growth inhibition,[9]; [17],54%
same,growth inhibition,[9]; [18],87% (active)
same,growth inhibition,[16]; at 1.2 µM,-11%
same,growth inhibition,[16]; at 3.7 µM,-5%
same,growth inhibition,[16]; [17],27%
same,growth inhibition,[16]; at 11.0 µM,3%
same,growth inhibition,[16]; at 33.0 µM,68%
same,growth inhibition,[16]; [18],86% (active)
same,growth inhibition,[16]; at 100.0 µM,97% (active)
same,growth inhibition,[10]; at 1.2 µM,-24%
same,growth inhibition,[10]; at 3.7 µM,-5%
same,growth inhibition,[10]; at 11.0 µM,-4%
same,growth inhibition,[10]; at 33.0 µM,34%
same,growth inhibition,[10]; at 100.0 µM,94% (active)
same,growth inhibition,[11]; at 1.2 µM,-31%
same,growth inhibition,[11]; at 3.7 µM,-8%
same,growth inhibition,[11]; at 11.0 µM,2%
same,growth inhibition,[11]; at 33.0 µM,36%
same,growth inhibition,[11]; at 100.0 µM,96% (active)
same,growth inhibition,[12]; at 1.2 µM,-7%
same,growth inhibition,[12]; at 3.7 µM,-21%
same,growth inhibition,[12]; at 11.0 µM,-21%
same,growth inhibition,[12]; at 33.0 µM,31%
same,growth inhibition,[12]; at 100.0 µM,92% (active)
same,growth inhibition,[13]; [17],50%
same,growth inhibition,[13]; [18],78% (active)
same,growth inhibition,[13]; at 50.0 µM,83.4% (active)
same,growth inhibition,[14]; at 1.2 µM,-7%
same,growth inhibition,[14]; at 3.7 µM,-4%
same,growth inhibition,[14]; at 11.0 µM,-1%
same,growth inhibition,[14]; at 33.0 µM,25%
same,growth inhibition,[14]; at 100.0 µM,95% (active)
